# Assay outcomes deposited in PubChem BioAssay by National Center for Advancing Translational Sciences (NCATS).
# JMJD2A Tudor inh = inhibitors of human JMJD2A Tudor domain | O75164 | AlphaScreen JMJD2A-Tudor / H3K4me3 peptide binding | Potency, µM (series often up to 114 µM), for the others: at the top dose activity change, negative = inhibition, usual class: inhibitors | 390,000 tested, 4.4% active; note: % is set by controls: 0 for no effect and ±100 for the full control effect; nearly all actives have a fitted effect of over 50% in size
# TDP1 inh = TDP1 (human) enzyme inhibition; Q9NUW8; recombinant TDP1, AlphaScreen DNA substrate cleavage; Potency, µM (series often up to 130 µM), inactives show top-dose activity change, negative = inhibition, usual class: inhibitors; 350,000 tested, 0.28% active; note: % is set by controls: 0 for no effect and ±100 for the full control effect; nearly all actives have a fitted effect of over 40% in size
# Target sequence (Q9NUW8 whole entry, looked up): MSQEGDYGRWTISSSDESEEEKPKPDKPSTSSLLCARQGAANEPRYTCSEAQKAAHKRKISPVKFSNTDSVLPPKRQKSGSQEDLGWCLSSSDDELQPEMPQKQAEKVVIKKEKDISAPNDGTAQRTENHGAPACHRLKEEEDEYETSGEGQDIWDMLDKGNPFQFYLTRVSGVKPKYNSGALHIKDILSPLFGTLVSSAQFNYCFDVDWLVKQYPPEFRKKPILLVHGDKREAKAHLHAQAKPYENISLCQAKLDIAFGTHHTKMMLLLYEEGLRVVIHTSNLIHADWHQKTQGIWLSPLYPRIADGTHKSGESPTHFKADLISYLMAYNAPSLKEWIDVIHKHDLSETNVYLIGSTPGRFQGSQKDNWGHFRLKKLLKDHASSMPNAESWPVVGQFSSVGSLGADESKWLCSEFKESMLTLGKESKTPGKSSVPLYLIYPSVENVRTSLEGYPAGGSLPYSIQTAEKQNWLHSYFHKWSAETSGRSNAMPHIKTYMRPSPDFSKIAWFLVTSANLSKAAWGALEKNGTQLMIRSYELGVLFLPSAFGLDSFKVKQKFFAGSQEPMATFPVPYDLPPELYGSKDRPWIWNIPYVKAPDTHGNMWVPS
#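 Enzyme-compound mixtures sat 15 min at room temperature, followed by a 5 min reaction with 15 nM final substrate and 10 min with AlphaScreen beads. Recombinant human Tdp1 was used at 1 nM final.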
# G9a block = G9a (human) methyltransferase inhibition; Q96KQ7; G9a H3K9 monomethylation, AlphaScreen, 2 h; Potency, µM (top dose mostly 102 µM), inactives show at the top dose activity, negative = inhibition, hits mostly inhibitors; 350,000 tested, 8.8% active; note: % is set by controls: 0 for no effect and ±100 for the full control effect; nearly all actives have a fitted effect of over 75% in size
#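 G9a (20 nM) was preincubated 15 min with compound, then reacted 2 h at room temperature with 500 nM biotin-H3K9 peptide and 20 µM SAM. Monomethyl-H3K9 detected by AlphaScreen using anti-H3K9me1 antibody.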
# HP1b binding inh = HP1-beta chromodomain-methylated histone interaction inhibition. P83916. AlphaScreen HP1-beta / biotin-H3K9me3 peptide binding. Potency, µM (titrated, usually from 114 µM), for inactives: top-dose activity change, negative = inhibition, hits mostly inhibitors. 390,000 tested, 0.56% active; note: nearly all actives have a fitted effect of over 70% in size
#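 AlphaScreen: HP1-beta (50 nM) preformed 30 min with biotin-H3(1-18)K9me3 peptide (50 nM) in PBS pH 7.4, 0.01% Tween-20. Compound added for 30 min at RT, then streptavidin donor/nickel chelate acceptor beads (10 ug/mL) for 30 min.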
# BAZ2B inh = inhibitors of human BAZ2B bromodomain. AlphaScreen BAZ2B-H3K14Ac peptide displacement. AID 504333. 360,000 tested, 4.4% active. Potency, µM (highest dose often 114 µM), without a hit: top-dose activity change, negative = inhibition, hits mostly inhibitors. Q9UIF8; note: % is set by controls: 0 for no effect and ±100 for the full control effect; nearly all actives have a fitted effect of over 60% in size
#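 Inhibition is scored as reduced AlphaScreen emission. The BAZ2B/b-H3(5-23)K14Ac complex (50 nM each) in PBS pH 7.4, 0.01% Tween-20 meets compound (up to 110 uM) for 30 min at RT before bead addition.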
# Sfp inh = inhibitors of Bacillus subtilis Sfp phosphopantetheinyl transferase; Q9F4F7; Biochemical Sfp PPTase activity, qHTS; Potency, µM, for the others: largest response in the series, negative = inhibition, actives largely listed as inhibitors; 310,000 tested, 3.5% active;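 note: the enzyme is Sfp with the accession as filed and its product quenches rhodamine fluorescence; 0% = enzyme reaction without inhibitor and -100% = no enzyme wells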
#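 Sfp 15 nM + cpd, 15 min RT; start w/ rhodamine-CoA 5 uM, BHQ-2-YbbR 12.5 uM (final); 50 mM Hepes pH 7.6, 10 mM MgCl2, 0.01% NP-40, 0.01% BSA; read 525/598 nm at 0 and 30 min.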
# * hit, by the source's call; ? = inconclusive; · = no result given; [ ] = dose if it differs, or a comment. Rows were chosen to be rich in hits. Some 12% of all compounds tested hit in one or more screens of this group. Calls come from the whole dose curve; as a rule, active = well fitted curve in the direction sought with a large enough effect; inconclusive = small, poorly fitted or top-dose-only effect, or another doubt; inactive = no such curve, though single readings can be large; an effect the other way counts as inactive or inconclusive. Potency is the fitted concentration of half-maximal effect.
SMILES,JMJD2A Tudor inh,TDP1 inh,G9a block,HP1b binding inh,BAZ2B inh,Sfp inh
CCCCNC(=S)NCCN1CCCCC1,1.6µM*,3%,2µM*,?,4%,56µM*
CC[C@]12c3[nH]c4cc(CCC(=O)N(C)C)ccc4c3CCN1C(=O)[C@@H](CC(=O)NC(C)(C)C)C[C@@H]2C(=O)N1CCN(C(=O)c2ccco2)CC1,1%,0%[56.1 µM],·,35%,·,·
CCc1ccc(NC(=S)Nc2cc(C(=O)O)ccc2N2CC3CC(C2)c2cccc(=O)n2C3)cc1 (centres undefined),-17%,1%,?,1%,·,56µM*
CN(CCC1CCOCC1)C(=O)C1CCC(=O)N(CCc2ccccc2)C1 (centres undefined),-19%,3%,0%,27%,-10%,10%
CCn1c(/C=C2/C(=O)N(C)c3ccccc32)nc2ccccc2c1=O,-28%[57.1 µM],-1%,50µM*,?,35µM*,-29%
N#C/C(=C(/O)COC(=O)c1ccc(C#N)cc1)c1nc2ccccc2s1,?,7%,?,29%,?,50µM*
Cc1cc(C)nc(Oc2ccc([N+](=O)[O-])cc2)n1,-16%,8%,13%[59 µM],3%,-8%,-1%
Cc1cccc(NC(=O)c2oc3ccccc3c2NC(=O)Cc2coc3c(C)c(C)ccc23)c1,2%,6%,-1%[59 µM],20%,0%,·
CC(OC(=O)c1cccc(-n2cnnn2)c1)C(=O)Nc1ccc(F)c(F)c1F (centres undefined),7%,·,·,58%,·,·
O=C(COc1cccc(C(F)(F)F)c1)Nc1nnc(C2CC2)s1,-10%,-5%,·,37%,·,·
CCNc1nc(NCC)nc(N/N=C/c2ccc(O)c(O)c2)n1,-18%,5%,40µM*,37%,?,50µM*
COc1ccc(-n2nc3c(c2NC(=O)C2CC2)CS(=O)C3)cc1 (centres undefined),-5%,6%,-1%,30%,2%,9%
CN1CCN(C(=O)c2cc([N+](=O)[O-])ccc2Cl)CC1,-16%,·,50µM*,38%,-1%,7%
O=C(OCC#CCSc1nnc(-c2ccc([N+](=O)[O-])cc2)o1)c1cccs1,?,7%,32µM*,-25%,?,5%
CC(=O)N(C(C)=O)c1nc2nc(C)cc(C)n2n1,?,-7%,?,-22%,56µM*,-19%
Cn1cnnc1SCC(=O)Nc1sc2c(c1C(N)=O)CCC2,63µM*,·,?,?,50µM*,?
Nc1nnc(CC(c2ccccc2)c2ccccc2)s1,-19%,-5%,-2%[59 µM],9%,-7%,4%
CCCCOc1ccc(C2CCC(C(C)=O)C(C)C2)cc1 (centres undefined),112%,-3%,·,160%,44%,-2%
O=S(=O)(c1ccc(Br)cc1)N1CCN(c2nc(-c3ccccc3)nc3ccccc23)CC1,-21%,1%,·,40%,·,·
CC(C)N1C(=O)/C(=C\c2nc3ccccc3c(=O)[nH]2)c2ccccc21,?,8%,25µM*,?,32µM*,-14%
COc1ccc(C)cc1NC(=O)C1CCCN(S(=O)(=O)c2cccnc2)C1 (centres undefined),-3%,4%,10%,48%,-1%,13%
Cc1cccc(CNc2ncnc3ccc(-c4ccc5c(ccn5C)c4)cc23)c1,·,·,7%[12.7 µM],·,?,·
Cc1ccc(Cn2c(C(=O)O)c(CNC3CCCCC3)c3ccc(C)cc32)cc1,-30%,8%,-6%[59 µM],-10%,-9%,·
COc1cc2c(cc1OC)C1=C(C#N)CCC(=O)N1CC2,-7%,2%,14%[59 µM],50%,10%,16%
COc1ccc(CNC(=O)/C=C/C(=O)O)cc1OC,-8%[57.1 µM],3%,17%[59 µM],70%,33%,-4%
SMILES,JMJD2A Tudor inh,TDP1 inh,G9a block,HP1b binding inh,BAZ2B inh,Sfp inh
O=S(=O)(c1ccccc1)N1CCN(S(=O)(=O)c2ccc(F)cc2)CC1,-8%,·,26%[0.501 µM],18%,2%,5%
O=C(O)CSCC(=O)c1ccccc1,-7%,6%,-44%[59 µM],53%,·,-18%
COc1cc(OC)c2c(O)c3c(c(-c4c5c(c(O)c6c(OC)cc(OC)cc46)CO[C@@H](C)[C@H]5O)c2c1)[C@H](O)[C@H](C)OC3,50µM*,4%,9%[12.7 µM],?,45µM*,?
[O-][n+]1ccccc1SSc1cccc[n+]1[O-],·,11%,1.3µM*,·,·,0.71µM*
COC(=O)CSc1nc(C2CC2)cc(C(F)(F)F)c1C#N,49%,?,107%,88%,92%,7%
CCOc1ccc(S(=O)(=O)Nc2cc(SCC(=O)O)c(O)c3ccccc23)cc1,22µM*,·,?,13µM*,50µM*,-84%
CC1CCc2c(sc(/N=C/c3ccco3)c2C(N)=O)C1 (centres undefined),0%,-1%,?,24%,-23%,-23%
COc1ccccc1N1CCN(C(=O)c2oc3ccccc3c2NC(=O)C(C)Oc2ccccc2)CC1 (centres undefined),-33%,4%,-36%[59 µM],3%,-1%[57.1 µM],·
Cc1ccc2nc(-c3ccccc3)c(CC(=O)O)c(C(=O)O)c2c1,-9%,0%,45µM*,21%,?,10%
Cc1ccccc1-n1nc2c(c1NC(=O)c1cc3ccccc3o1)CS(=O)(=O)C2,-22%,-6%,45µM*,15%,-3%,·
Cc1ccccc1NC(=O)Nc1cccs1,-26%,11%,?,7%,-36%,22µM*
COc1cc(Cl)c(C)cc1Nc1nc2ccccc2n2cnnc12,-8%,2%,-23%[59 µM],24%,2%,·
COc1cc(C(=O)NCC(c2ccco2)N2CCc3ccccc32)cc(OC)c1OC (centres undefined),?,4%[0.505 µM],50µM*,-26%,79µM*,·
CC(C)C[C@@H](CN1CCCC1CN1C(=S)NC[C@@H]1Cc1ccc(O)cc1)N1C[C@H](Cc2ccc(O)cc2)N(CC2CCCCC2)C1=S (some centres undefined),40µM*,·,·,-13%,·,·
O=C(C1=C[C@@H](c2csc3ccccc23)C[C@@H](OCCCCO)O1)N1CCN(Cc2ccc3c(c2)OCO3)CC1,?,8%,?,-7%,?,1%
CN(c1ccc(C(=O)Nc2ccc(Cl)cn2)cc1)S(=O)(=O)c1ccccc1,-8%,0%,5%[59 µM],50%,-11%,-4%
Cc1nc(CCNC(=O)C2CCC(=O)N(Cc3cccc(F)c3)C2)sc1C (centres undefined),-9%,-2%,-20%,58%,-5%,18%
COc1ccccc1NC(=O)C1=C(C)Nc2nc(SC)nn2C1c1ccccc1Cl (centres undefined),-11%,0%,-2%[59 µM],30%,-13%,·
